Legend:
Type in all cases: functional
[1] = biological target: Solute carrier family 2, facilitated glucose transporter member 1 (Homo sapiens) (UniProt P11166); test: ST_JUDE_LEISH: Cytotoxicity at 2uM final concentration against transgenic Leishmania Mexicana promastigotes LmGLUT1 that are glucose transport deficient and complemented with the human glucose transporter GLUT1. Activity is measured by DNA content using SYBR green in vitro
[2] = biological target: Hexose transporter 1 (Plasmodium falciparum) (UniProt O97467); test: ST_JUDE_LEISH: Cytotoxicity at 2uM final concentration against transgenic Leishmania Mexicana promastigotes LmPfHT that are glucose transport deficient and complemented with the Plasmodium falciparum hexose transporter. Activity is measured by DNA content using SYBR green in vitro
[3] = biological target: Glucose transporter (Leishmania mexicana) (UniProt O61059); test: ST_JUDE_LEISH: Cytotoxicity at 2uM final concentration against transgenic Leishmania Mexicana promastigotes LmGT2 that are glucose transport deficient and complemented with the L. Mexicana glucose transporter 2. Activity is measured by DNA content using SYBR green in vitro

Solute carrier family 2, facilitated glucose transporter member 1 (Homo sapiens), sequence (P11166 whole entry): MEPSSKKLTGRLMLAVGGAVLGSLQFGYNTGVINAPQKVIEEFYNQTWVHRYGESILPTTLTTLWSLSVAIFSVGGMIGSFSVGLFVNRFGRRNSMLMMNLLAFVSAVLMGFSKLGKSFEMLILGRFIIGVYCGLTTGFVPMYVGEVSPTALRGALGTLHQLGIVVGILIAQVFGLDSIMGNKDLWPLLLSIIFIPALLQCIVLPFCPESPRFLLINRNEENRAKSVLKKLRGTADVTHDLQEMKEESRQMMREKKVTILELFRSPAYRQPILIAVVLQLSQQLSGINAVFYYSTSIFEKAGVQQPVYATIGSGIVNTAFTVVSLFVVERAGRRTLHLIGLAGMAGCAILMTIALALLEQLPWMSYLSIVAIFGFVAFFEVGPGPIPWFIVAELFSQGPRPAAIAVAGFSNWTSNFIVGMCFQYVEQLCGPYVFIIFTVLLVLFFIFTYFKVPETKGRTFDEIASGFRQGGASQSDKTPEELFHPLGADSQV

Row | SMILES | inhibition [1] | inhibition [2] | inhibition [3]
1 | CC(CNC1CCN(CCn2c(=O)ccc3ccc(F)cc32)CC1)c1ccccc1 (stereo not drawn) | -1.82% | -1.07% | -0.24%
2 | NCCCNc1nccc(N2CCc3ncnc(Nc4ccc(OCc5cccc(F)c5)c(Cl)c4)c3C2)n1 | 2.13% | 4.48% | 4.02%
3 | O=C(Nc1ccc(C(F)(F)F)cc1)N[C@H]1CCN(CCCCCNC(=O)C2CC2c2ccc(Cl)c(Cl)c2)C1 (stereo partly drawn) | 3.36% | 2.73% | 2.17%
4 | COc1ccc(Nc2nccc(NCC(O)c3ccc(C(F)(F)F)cc3)n2)cc1 (stereo not drawn) | 2.9% | 5.27% | 2.61%
5 | FC(F)(F)c1ccc2[nH]c(-c3ccc(-c4cccc(CNCCc5ccncc5)c4)s3)nc2c1 | 0.52% | 1.67% | 5.33%
6 | CC(C)C[C@@H](C(=O)N[C@@H](CCCCNC(=O)OCc1ccccc1)C(=O)Nc1nccs1)[C@H](C)N(O)C=O | 3.19% | 3.38% | 0.49%
7 | COc1ccc2c(c1)CC(CNC[C@H](O)c1cccc(Cl)c1)CC2 (stereo partly drawn) | -1.38% | 0.78% | 1%
8 | CC(=O)Nc1cccc(C(=O)Nc2cccc(-c3ccc(-c4nc5cc(F)ccc5[nH]4)cc3)c2)c1 | 2.1% | 2.11% | 1.46%
9 | CN1CCCN(c2ccnc3cc4c(cc23)N(C(=O)c2ccc(Cl)cc2)CC4)CC1 | 13.4% | 12.5% | 16.1%
10 | COc1ccc(OCc2ccccn2)c(C2CCN(CCCCNC(=O)c3ccc(NC(=O)c4ccc(Cl)cc4)cc3)CC2)c1 | 1.01% | -4.32% | -2.76%
11 | Cc1cc(N[C@@H](CC(C)C)C(=O)NCc2cccs2)nc(NCCc2ccc(F)cc2)n1 | 0.98% | -0.43% | 0.13%
